From paper PMC7862700, “An all-to-all approach to the identification of sequence-specific readers for epigenetic DNA modifications on cytosine”

What was measured:
Test in all cases: DAPPL (digital affinity profiling via proximity ligation, sequencing); 10 mM Tris-HCl pH 7.5, 50 mM NaCl, 1 mM DTT, 4% glycerol, room temperature, 30 min; GST-TFs on glutathione beads, 16-mer random dsDNA library, 0.1% formaldehyde crosslink after washing; high values mean tight binding
FEV = molecular target: T1, FEV (Homo sapiens, UniProt Q99581 1-238); conditions: protein: recombinant; tags: N-terminal GST; dsDNA, one strand shown
T1 sequence: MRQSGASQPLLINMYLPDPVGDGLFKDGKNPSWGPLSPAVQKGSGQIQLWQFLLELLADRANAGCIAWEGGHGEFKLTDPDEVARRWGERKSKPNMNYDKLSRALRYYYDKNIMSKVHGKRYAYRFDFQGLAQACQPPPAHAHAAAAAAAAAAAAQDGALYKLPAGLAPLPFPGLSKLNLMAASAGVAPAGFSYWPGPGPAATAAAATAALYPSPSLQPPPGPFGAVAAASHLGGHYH
How it was run: (§1)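 The binding signal reported is, for every hexamer, its read frequency for a factor over its read frequency for the tag-only sample. Reads came from pools of yeast-expressed, GST-fused human transcription factors on glutathione beads, barcoded with DNA and mixed with that sample, which were incubated with 200 nmole of a random double-stranded 16-mer DNA library in Tris/NaCl/DTT/glycerol buffer at room temperature for 30 min. After washing, the pools were crosslinked with 0.1% formaldehyde, proximity-ligated with BsaI/T4 ligase for 1 h at 37 °C, PCR-amplified and sequenced on an Illumina NextSeq500.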

ETV5 = ETV5 (Homo sapiens, UniProt P41161 1-510); conditions: protein: recombinant; tags: N-terminal GST; dsDNA, one strand shown
How it was run: as §1

HSF1 = HSF1 (Homo sapiens, UniProt Q00613 1-529); conditions: protein: recombinant; tags: N-terminal GST; chain copies: 3; dsDNA, one strand shown
How it was run: as §1

SPIC = molecular target: T2, SPIC (Homo sapiens, UniProt Q8N5J4 1-248); conditions: protein: recombinant; tags: N-terminal GST; dsDNA, one strand shown
T2 sequence: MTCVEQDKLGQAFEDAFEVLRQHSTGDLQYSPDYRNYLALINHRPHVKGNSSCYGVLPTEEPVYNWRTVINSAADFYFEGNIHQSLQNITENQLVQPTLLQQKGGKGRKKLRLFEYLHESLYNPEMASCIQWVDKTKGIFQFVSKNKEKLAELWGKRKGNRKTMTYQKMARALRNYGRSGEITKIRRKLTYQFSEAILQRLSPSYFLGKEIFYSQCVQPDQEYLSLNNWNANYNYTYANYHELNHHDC
How it was run: as §1

ELF4 = ELF4 (Homo sapiens, UniProt Q99607 1-663); conditions: protein: recombinant; tags: N-terminal GST; dsDNA, one strand shown
How it was run: as §1

ELK4 = molecular target: T3, ELK4 (Homo sapiens, UniProt P28324-2 1-405); conditions: protein: recombinant; tags: N-terminal GST; dsDNA, one strand shown
T3 sequence: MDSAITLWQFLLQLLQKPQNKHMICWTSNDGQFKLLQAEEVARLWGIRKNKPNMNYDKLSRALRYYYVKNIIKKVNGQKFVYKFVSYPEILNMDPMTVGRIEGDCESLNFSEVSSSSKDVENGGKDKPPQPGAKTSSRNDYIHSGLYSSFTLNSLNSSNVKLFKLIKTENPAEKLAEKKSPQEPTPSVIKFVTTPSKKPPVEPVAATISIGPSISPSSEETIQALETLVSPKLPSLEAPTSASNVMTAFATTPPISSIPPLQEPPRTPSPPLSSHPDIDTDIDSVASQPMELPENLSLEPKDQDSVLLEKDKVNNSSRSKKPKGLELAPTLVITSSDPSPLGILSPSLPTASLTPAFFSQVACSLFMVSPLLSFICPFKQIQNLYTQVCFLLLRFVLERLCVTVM
How it was run: as §1

ELF3 = molecular target: T4, ELF3 (Homo sapiens, UniProt P78545 1-371); conditions: protein: recombinant; tags: N-terminal GST; dsDNA, one strand shown
T4 sequence: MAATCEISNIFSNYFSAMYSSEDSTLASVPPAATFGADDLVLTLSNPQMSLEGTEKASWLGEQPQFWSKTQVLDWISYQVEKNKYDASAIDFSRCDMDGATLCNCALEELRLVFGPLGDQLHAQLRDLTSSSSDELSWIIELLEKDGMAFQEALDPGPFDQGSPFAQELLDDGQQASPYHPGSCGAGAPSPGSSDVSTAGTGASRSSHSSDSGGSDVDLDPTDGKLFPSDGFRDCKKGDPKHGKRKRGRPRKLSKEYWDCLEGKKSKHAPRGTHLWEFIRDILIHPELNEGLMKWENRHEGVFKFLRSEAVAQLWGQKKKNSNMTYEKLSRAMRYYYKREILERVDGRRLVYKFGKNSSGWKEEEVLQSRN
How it was run: as §1

ETV1 = ETV1 (Homo sapiens, UniProt P50549 1-477); conditions: protein: recombinant; tags: N-terminal GST; dsDNA, one strand shown
How it was run: as §1

ERF = molecular target: T5, ERF (Homo sapiens, UniProt P50548 1-548); conditions: protein: recombinant; tags: N-terminal GST; dsDNA, one strand shown
T5 sequence: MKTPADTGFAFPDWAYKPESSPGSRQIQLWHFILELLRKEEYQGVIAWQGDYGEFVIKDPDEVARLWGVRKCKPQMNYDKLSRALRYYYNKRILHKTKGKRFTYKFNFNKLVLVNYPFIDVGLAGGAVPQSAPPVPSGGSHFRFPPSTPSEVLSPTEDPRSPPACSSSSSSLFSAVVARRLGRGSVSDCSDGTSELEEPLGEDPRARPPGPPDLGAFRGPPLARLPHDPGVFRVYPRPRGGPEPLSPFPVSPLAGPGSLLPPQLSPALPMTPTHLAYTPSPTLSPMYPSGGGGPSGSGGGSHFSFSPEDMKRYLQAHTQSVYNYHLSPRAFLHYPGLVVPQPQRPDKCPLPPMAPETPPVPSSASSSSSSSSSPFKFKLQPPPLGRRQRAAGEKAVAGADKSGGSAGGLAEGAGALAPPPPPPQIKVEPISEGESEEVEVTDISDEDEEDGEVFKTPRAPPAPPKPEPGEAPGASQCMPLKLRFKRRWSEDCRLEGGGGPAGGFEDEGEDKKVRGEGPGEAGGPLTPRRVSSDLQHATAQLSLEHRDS
How it was run: as §1

ETV3L = molecular target: T6, ETV3L (Homo sapiens, UniProt Q6ZN32 1-361); conditions: protein: recombinant; tags: N-terminal GST; dsDNA, one strand shown
T6 sequence: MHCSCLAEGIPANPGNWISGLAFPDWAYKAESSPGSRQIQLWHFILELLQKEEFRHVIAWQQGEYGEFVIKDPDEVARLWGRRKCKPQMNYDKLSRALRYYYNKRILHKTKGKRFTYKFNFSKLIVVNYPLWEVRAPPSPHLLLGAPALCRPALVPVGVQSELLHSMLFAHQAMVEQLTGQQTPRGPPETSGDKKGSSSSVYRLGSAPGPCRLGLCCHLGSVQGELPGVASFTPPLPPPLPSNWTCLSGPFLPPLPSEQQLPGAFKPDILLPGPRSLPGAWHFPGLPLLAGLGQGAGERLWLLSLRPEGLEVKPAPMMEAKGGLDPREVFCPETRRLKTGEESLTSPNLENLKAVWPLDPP
How it was run: as §1

ETS2 = molecular target: T7, ETS2 (Homo sapiens, UniProt P15036 1-469); conditions: protein: recombinant; tags: N-terminal GST; dsDNA, one strand shown
T7 sequence: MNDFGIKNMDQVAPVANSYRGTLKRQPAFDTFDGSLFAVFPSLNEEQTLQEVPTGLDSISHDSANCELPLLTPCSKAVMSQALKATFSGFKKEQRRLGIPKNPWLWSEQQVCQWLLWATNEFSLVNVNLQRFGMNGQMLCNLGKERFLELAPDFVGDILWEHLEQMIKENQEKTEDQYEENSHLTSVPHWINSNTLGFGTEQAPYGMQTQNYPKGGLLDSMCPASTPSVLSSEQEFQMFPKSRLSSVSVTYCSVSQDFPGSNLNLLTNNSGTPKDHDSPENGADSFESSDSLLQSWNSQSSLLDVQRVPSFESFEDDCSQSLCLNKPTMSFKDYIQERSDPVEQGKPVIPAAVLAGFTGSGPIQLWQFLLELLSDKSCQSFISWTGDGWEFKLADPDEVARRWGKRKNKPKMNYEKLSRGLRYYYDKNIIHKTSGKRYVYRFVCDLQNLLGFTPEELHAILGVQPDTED
How it was run: as §1

SPDEF = molecular target: T8, SPDEF (Homo sapiens, UniProt O95238 1-335); conditions: protein: recombinant; tags: N-terminal GST; dsDNA, one strand shown
T8 sequence: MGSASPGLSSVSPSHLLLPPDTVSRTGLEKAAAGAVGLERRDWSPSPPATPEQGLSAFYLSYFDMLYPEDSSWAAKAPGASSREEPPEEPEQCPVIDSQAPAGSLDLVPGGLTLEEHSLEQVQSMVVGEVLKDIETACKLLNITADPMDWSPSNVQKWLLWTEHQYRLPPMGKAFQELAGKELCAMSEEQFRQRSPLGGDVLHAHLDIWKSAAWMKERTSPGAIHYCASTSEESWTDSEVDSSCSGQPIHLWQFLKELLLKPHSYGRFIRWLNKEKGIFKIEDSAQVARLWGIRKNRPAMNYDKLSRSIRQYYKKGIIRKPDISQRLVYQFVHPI
How it was run: as §1

ETV7 = molecular target: T9, ETV7 (Homo sapiens, UniProt Q9Y603 1-341); conditions: protein: recombinant; tags: N-terminal GST; dsDNA, one strand shown
T9 sequence: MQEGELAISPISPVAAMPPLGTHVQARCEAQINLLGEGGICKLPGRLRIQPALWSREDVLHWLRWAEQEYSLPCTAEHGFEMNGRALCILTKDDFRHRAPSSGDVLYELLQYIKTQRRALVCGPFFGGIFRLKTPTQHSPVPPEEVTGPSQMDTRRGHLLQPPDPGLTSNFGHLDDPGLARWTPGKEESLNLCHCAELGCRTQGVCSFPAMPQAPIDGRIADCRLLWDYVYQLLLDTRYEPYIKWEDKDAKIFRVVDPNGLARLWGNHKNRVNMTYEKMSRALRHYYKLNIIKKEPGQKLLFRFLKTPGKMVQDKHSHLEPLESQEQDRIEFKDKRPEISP
How it was run: as §1

ELF5 = molecular target: T10, ELF5 (Homo sapiens, UniProt Q9UKW6-2 1-255); conditions: protein: recombinant; tags: N-terminal GST; dsDNA, one strand shown
T10 sequence: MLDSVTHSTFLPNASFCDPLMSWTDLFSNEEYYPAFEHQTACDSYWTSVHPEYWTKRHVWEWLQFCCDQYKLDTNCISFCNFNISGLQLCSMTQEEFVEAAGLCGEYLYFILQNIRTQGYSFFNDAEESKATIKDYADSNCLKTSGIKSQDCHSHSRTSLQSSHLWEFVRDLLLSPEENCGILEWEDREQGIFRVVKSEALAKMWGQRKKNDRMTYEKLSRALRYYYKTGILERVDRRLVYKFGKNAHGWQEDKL
How it was run: as §1

ETV3 = molecular target: T11, ETV3 (Homo sapiens, UniProt P41162-2 1-143); conditions: protein: recombinant; tags: N-terminal GST; dsDNA, one strand shown
T11 sequence: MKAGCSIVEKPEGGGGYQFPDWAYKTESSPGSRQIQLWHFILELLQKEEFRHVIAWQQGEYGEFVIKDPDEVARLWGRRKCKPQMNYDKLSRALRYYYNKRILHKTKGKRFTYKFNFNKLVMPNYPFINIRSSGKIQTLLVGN
How it was run: as §1

ETV6 = ETV6 (Homo sapiens, UniProt P41212 1-452); conditions: protein: recombinant; tags: N-terminal GST; dsDNA, one strand shown
How it was run: as §1

CRX = CRX (Homo sapiens, UniProt O43186 1-299); conditions: protein: recombinant; tags: N-terminal GST; dsDNA, one strand shown
How it was run: as §1

ETV6, sequence (P41212 whole entry): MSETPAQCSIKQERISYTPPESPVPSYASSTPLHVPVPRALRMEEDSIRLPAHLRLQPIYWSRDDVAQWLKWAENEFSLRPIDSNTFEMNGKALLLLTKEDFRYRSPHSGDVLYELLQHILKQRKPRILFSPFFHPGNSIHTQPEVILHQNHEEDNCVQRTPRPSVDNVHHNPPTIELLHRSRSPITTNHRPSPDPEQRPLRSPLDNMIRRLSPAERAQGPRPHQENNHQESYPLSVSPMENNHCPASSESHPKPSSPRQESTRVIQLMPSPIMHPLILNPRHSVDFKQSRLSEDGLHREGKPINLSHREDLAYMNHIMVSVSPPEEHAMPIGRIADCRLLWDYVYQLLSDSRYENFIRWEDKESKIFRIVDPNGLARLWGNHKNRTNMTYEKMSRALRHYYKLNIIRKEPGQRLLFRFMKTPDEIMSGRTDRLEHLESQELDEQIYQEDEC
ETV1, sequence (P50549 whole entry): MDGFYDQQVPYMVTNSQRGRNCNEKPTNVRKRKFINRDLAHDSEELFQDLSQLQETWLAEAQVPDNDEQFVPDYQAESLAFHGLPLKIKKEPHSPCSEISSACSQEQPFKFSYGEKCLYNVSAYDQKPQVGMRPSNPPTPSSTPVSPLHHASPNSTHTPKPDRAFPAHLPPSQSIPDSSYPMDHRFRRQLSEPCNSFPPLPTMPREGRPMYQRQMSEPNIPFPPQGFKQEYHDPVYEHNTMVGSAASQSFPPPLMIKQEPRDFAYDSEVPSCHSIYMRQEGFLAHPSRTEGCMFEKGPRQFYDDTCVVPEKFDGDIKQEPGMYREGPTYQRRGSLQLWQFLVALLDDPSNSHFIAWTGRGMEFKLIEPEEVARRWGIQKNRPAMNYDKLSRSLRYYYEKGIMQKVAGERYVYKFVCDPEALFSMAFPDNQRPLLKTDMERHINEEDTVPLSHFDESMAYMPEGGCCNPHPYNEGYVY
HSF1, sequence (Q00613 whole entry): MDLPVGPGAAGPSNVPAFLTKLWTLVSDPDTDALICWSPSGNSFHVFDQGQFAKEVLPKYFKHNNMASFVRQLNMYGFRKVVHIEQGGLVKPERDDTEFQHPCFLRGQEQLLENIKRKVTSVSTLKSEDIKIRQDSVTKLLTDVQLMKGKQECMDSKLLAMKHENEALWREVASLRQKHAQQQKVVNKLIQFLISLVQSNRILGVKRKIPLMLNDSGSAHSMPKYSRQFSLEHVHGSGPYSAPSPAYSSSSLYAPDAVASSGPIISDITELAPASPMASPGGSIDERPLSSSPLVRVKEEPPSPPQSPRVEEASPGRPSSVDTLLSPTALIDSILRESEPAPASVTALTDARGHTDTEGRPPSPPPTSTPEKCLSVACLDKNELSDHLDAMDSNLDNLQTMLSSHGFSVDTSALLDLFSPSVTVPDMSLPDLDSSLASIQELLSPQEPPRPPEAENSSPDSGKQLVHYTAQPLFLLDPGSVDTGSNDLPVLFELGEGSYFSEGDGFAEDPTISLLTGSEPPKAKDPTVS
ETV5, sequence (P41161 whole entry): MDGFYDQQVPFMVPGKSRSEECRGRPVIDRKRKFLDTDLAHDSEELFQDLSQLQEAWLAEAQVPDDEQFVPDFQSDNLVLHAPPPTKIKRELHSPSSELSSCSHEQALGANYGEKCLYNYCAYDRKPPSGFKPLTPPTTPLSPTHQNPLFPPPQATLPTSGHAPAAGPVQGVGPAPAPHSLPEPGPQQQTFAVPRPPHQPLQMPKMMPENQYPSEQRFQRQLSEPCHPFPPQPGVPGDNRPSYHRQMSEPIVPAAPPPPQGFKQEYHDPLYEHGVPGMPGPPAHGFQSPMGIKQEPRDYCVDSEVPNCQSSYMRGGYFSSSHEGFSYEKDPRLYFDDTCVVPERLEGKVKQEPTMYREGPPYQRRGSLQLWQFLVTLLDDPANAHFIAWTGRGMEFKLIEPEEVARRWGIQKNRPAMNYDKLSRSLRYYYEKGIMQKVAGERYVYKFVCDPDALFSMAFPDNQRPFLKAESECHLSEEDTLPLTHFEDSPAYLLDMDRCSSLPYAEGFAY
ELF4, sequence (Q99607 whole entry): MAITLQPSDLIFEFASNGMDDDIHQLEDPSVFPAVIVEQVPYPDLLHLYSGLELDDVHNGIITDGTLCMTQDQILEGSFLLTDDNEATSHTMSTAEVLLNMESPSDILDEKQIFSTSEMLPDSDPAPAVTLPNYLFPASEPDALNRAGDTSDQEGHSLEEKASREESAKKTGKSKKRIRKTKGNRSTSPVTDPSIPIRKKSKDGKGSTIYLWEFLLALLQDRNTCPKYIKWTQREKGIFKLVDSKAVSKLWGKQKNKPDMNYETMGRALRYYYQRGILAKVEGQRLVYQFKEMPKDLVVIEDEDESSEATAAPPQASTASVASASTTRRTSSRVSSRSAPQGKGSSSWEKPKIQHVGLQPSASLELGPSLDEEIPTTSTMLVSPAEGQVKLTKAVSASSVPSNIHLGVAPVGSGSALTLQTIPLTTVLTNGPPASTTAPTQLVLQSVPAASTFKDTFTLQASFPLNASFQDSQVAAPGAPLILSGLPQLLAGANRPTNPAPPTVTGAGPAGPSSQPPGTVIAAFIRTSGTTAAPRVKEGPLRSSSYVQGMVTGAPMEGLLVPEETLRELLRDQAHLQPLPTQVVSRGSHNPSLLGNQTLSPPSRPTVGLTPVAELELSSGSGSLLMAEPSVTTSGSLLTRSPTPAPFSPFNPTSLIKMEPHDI
CRX, sequence (O43186 whole entry): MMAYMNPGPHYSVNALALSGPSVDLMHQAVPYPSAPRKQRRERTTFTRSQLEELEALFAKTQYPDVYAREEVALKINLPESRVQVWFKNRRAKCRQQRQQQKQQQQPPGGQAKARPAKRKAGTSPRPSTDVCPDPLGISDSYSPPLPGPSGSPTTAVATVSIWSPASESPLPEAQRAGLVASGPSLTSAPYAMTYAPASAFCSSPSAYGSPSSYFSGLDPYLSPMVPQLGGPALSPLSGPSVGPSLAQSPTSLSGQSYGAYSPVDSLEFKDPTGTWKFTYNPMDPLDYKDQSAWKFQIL

| Sequence | binding signal (FEV) | binding signal (ETV5) | binding signal (HSF1) | binding signal (SPIC) | binding signal (ELF4) | binding signal (ELK4) | binding signal (ELF3) | binding signal (ETV1) | binding signal (ERF) | binding signal (ETV3L) | binding signal (ETS2) | binding signal (SPDEF) | binding signal (ETV7) | binding signal (ELF5) | binding signal (ETV3) | binding signal (ETV6) | binding signal (CRX) |
| --- | --- | --- | --- | --- | --- | --- | --- | --- | --- | --- | --- | --- | --- | --- | --- | --- | --- |
| TGCGCA | 1.14 fold enrichment (6-mer frequency, TF over GST control) | 1.12 fold enrichment (6-mer frequency, TF over GST control) | 1.07 fold enrichment (6-mer frequency, TF over GST control) | 1.15 fold enrichment (6-mer frequency, TF over GST control) | 1.09 fold enrichment (6-mer frequency, TF over GST control) | 1.12 fold enrichment (6-mer frequency, TF over GST control) | 1.06 fold enrichment (6-mer frequency, TF over GST control) | 1.07 fold enrichment (6-mer frequency, TF over GST control) | 1.11 fold enrichment (6-mer frequency, TF over GST control) | 1.11 fold enrichment (6-mer frequency, TF over GST control) | 1.18 fold enrichment (6-mer frequency, TF over GST control) | 1.02 fold enrichment (6-mer frequency, TF over GST control) | 1.03 fold enrichment (6-mer frequency, TF over GST control) | 1.06 fold enrichment (6-mer frequency, TF over GST control) | 1.14 fold enrichment (6-mer frequency, TF over GST control) | 1.07 fold enrichment (6-mer frequency, TF over GST control) | – |
| GGTACT | 1.28 fold enrichment (6-mer frequency, TF over GST control) | 1.39 fold enrichment (6-mer frequency, TF over GST control) | 1.05 fold enrichment (6-mer frequency, TF over GST control) | 1.24 fold enrichment (6-mer frequency, TF over GST control) | 1.24 fold enrichment (6-mer frequency, TF over GST control) | 1.19 fold enrichment (6-mer frequency, TF over GST control) | 1.03 fold enrichment (6-mer frequency, TF over GST control) | 1.26 fold enrichment (6-mer frequency, TF over GST control) | 1.38 fold enrichment (6-mer frequency, TF over GST control) | 1.3 fold enrichment (6-mer frequency, TF over GST control) | 1.31 fold enrichment (6-mer frequency, TF over GST control) | 1.31 fold enrichment (6-mer frequency, TF over GST control) | 1.2 fold enrichment (6-mer frequency, TF over GST control) | 1.28 fold enrichment (6-mer frequency, TF over GST control) | 1.24 fold enrichment (6-mer frequency, TF over GST control) | 1.16 fold enrichment (6-mer frequency, TF over GST control) | 1.05 fold enrichment (6-mer frequency, TF over GST control) |
